These results are taken from PubChem BioAssay.

Test [1] can be described thus: optical density shifts of acrAB sulA E. coli – strain DRC41, OD650, 48 h, E. coli filamentation inducer project, primary screen (AID 1152).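 Note: E. coli MC1000 strain DRC41 lacking acrAB efflux pump and sulA.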 The conditions noted are these: higher = more signal, called active from +8 up or from −8 down.
A short description of test [2]: probe aLefty1 binding on compound microarray – biochemical, small-molecule microarray, 635/667 nm fluorescence, primary screen (AID 1153).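 Note: score merges spot fluorescence with signal-to-noise ratio from the scanned slide images.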 The conditions noted are these: higher = more signal.
Test [3] is described as follows: plasmodial surface anion channel blockers, osmotic lysis – cell-based, P. falciparum Indochina, OD700, 1 h, primary screen (AID 1154). To be noted: P. falciparum Indochina infected RBC osmotic lysis, higher = more signal, called active from +8 up or from −8 down.
The nature of test [4]: plasmodial surface anion channel blockers, osmotic lysis – cell-based, P. falciparum Indochina, OD700, 2 h, primary screen (AID 1155).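 Note: lysis reports solute entry through the parasite surface anion channel PSAC.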 To be noted: P. falciparum Indochina infected erythrocytes, higher = more signal, called active from +8 up or from −8 down.
The nature of test [5]: changes in parasitized red cell lysis, either direction – P. falciparum Indochina, OD700, 3 h, PSAC antagonist project, primary screen (AID 1156). The conditions noted are these: P. falciparum-infected erythrocytes, osmotic lysis, higher = more signal, called active from +8 up or from −8 down.
A short description of test [6]: plasmodial surface anion channel blockers, osmotic lysis – cell-based, P. falciparum Indochina, OD700, 18 h, primary screen (AID 1157). The conditions noted are these: P. falciparum Indochina infected erythrocytes, osmotic lysis OD700, 18 h; higher = more signal, called active from +8 up or from −8 down.
A short description of test [7]: S6 kinase pathway phospho-S6 level changes – cell-based, A549, cytoblot, luminescence, serum-stimulated, primary screen (AID 1158).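 Note: serum-stimulated A549 lung adenocarcinoma cells; signal is phosphorylated S6 detected by cytoblot immunostaining with HRP secondary.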 To be noted: 5 h, higher = more signal.
The target of test [8] is NADPH oxidase 2 (Homo sapiens) (UniProt P04839). The test is described as follows: compounds shifting NOX2 Amplex Red fluorescence – cell-based, HEK293-NOX2, PMA-stimulated, NOX inhibitor project, primary screen (AID 1159). Note: test concentration not given here. The conditions noted are these: 45 min, higher = more signal, called active from +8 up or from −8 down.
The target in test [9] is NADPH oxidase 4 (Homo sapiens) (UniProt Q9NPH5). Description: compounds shifting NOX4 Amplex Red fluorescence – cell-based, HEK293-NOX4, tetracycline-induced, NOX inhibitor project, primary screen (AID 1160). To be noted: HEK293-NOX4, Amplex Red H2O2 fluorescence, 45 min; higher = more signal, called active from +8 up or from −8 down.
For test [10], the target named is NADPH oxidase 5 (Homo sapiens) (UniProt Q96PH1). Description: compounds shifting NOX5 Amplex Red fluorescence – cell-based, HEK293-NOX5, NOX inhibitor project, primary screen (AID 1161). The conditions noted are these: HEK293-NOX5, ionomycin, 45 min, higher = more signal.
The nature of test [11]: compound effects on lung adenocarcinoma cell viability – A549, calcein-AM fluorescence, 48 h, basal, profiling panel (AID 1162). Note: test concentration not given here. The conditions noted are these: higher = more signal.
The nature of test [12]: compound effects on differentiated 3T3-L1 adipocyte viability – cell-based, 3T3-L1 adipocytes, calcein-AM fluorescence, 48 h, basal, profiling panel (AID 1163). Note: test concentration not given here. To be noted: 3T3-L1 adipocytes viability, higher = more signal.
Test [13] in a line: compound effects on hepatocellular carcinoma cell viability – HepG2, calcein-AM fluorescence, 48 h, basal, profiling panel (AID 1164). Note: test concentration not given here. To be noted: higher = more signal.
Test [14] in a line: compound effects on multiple myeloma cell viability – MM1S, calcein-AM fluorescence, 48 h, basal, profiling panel (AID 1165). Note: test concentration not given here. The conditions noted are these: higher = more signal.
Test [15] is described as follows: calcein-AM signal in unstimulated myeloma cells – cell-based, calcein-AM fluorescence, 48 h, PK04 Diversity Set, profiling panel (AID 1166).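 Note: cells grown under basal conditions without added stimulus; test concentration not given here.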 To be noted: RPMI8226 myeloma viability, higher = more signal.
Test [16] is described as follows: JC-1 mitochondrial signal, unstimulated HepG2 cells – cell-based, JC-1 fluorescence, 24 h, 100 nL compound, profiling panel (AID 1167). Note: test concentration not given here. To be noted: HepG2 mitochondrial potential, higher = more signal.
The nature of test [17]: JC-1 mitochondrial signal, unstimulated adipocytes – cell-based, JC-1 fluorescence, 3T3-L1 adipocytes, 24 h, 100 nL compound, profiling panel (AID 1168). Note: test concentration not given here. To be noted: JC-1 mitochondrial fluorescence, higher = more signal, called active from +8 up or from −8 down.
The nature of test [18]: JC-1 mitochondrial signal, unstimulated myeloma cells – cell-based, JC-1 fluorescence, RPMI8226, 24 h, 100 nL compound, profiling panel (AID 1169). Note: test concentration not given here. The conditions noted are these: JC-1 mitochondrial potential fluorescence, higher = more signal.
Test [19] in a line: JC-1 mitochondrial signal, unstimulated MM1S myeloma – cell-based, JC-1 fluorescence, 24 h, 100 nL compound, profiling panel (AID 1170). Note: test concentration not given here. The conditions noted are these: MM1S mitochondrial potential, higher = more signal.
A short description of test [20]: resazurin metabolic signal in A549 cells – cell-based, resazurin fluorescence, 24 h, PK04 Diversity Set, profiling panel (AID 1171). Note: test concentration not given here. To be noted: A549 viability, higher = more signal, called active from +8 up or from −8 down. (In general: Alamar Blue is a resazurin reagent that responds to reducing activity.)

The structures appear in SMILES notation. The source made the active and inactive calls.

Chain of NADPH oxidase 4 (Homo sapiens) (Q9NPH5 whole entry, looked up): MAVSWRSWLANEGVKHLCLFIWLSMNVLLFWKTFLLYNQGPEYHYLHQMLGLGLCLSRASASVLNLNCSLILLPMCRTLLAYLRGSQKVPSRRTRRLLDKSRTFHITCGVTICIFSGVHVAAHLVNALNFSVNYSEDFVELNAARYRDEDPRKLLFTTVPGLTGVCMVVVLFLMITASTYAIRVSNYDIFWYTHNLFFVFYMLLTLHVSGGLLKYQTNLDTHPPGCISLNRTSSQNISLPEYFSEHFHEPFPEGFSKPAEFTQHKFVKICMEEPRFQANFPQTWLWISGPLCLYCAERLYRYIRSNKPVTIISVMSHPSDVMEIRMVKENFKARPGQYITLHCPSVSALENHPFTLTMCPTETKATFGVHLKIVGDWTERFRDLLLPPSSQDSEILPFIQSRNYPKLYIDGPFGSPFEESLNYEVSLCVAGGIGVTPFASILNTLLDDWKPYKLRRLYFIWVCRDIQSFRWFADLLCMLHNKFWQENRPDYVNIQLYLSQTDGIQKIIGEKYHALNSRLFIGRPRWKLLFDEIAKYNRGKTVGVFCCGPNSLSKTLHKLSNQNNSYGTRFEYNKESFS
Chain of NADPH oxidase 5 (Homo sapiens) (Q96PH1 whole entry, looked up): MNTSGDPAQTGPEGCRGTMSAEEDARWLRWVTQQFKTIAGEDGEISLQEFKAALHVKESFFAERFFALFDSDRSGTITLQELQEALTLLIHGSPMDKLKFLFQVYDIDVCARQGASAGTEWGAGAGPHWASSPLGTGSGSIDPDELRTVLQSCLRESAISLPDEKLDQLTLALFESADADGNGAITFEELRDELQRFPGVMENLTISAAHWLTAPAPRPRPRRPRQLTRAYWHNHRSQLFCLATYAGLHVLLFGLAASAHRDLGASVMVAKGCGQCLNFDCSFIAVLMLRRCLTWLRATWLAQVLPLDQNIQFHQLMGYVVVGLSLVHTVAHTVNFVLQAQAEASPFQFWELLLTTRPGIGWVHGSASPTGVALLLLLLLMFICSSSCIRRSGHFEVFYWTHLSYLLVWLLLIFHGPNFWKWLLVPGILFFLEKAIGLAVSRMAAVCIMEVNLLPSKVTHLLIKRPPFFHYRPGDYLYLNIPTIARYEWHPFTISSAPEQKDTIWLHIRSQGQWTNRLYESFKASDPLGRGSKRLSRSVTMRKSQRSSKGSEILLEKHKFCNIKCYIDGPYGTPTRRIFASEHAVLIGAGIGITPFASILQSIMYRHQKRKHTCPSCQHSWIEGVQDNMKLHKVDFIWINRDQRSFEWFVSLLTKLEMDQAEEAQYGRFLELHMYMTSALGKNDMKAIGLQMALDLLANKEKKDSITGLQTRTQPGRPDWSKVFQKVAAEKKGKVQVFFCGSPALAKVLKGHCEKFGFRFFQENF
Chain of NADPH oxidase 2 (Homo sapiens) (P04839 whole entry, looked up): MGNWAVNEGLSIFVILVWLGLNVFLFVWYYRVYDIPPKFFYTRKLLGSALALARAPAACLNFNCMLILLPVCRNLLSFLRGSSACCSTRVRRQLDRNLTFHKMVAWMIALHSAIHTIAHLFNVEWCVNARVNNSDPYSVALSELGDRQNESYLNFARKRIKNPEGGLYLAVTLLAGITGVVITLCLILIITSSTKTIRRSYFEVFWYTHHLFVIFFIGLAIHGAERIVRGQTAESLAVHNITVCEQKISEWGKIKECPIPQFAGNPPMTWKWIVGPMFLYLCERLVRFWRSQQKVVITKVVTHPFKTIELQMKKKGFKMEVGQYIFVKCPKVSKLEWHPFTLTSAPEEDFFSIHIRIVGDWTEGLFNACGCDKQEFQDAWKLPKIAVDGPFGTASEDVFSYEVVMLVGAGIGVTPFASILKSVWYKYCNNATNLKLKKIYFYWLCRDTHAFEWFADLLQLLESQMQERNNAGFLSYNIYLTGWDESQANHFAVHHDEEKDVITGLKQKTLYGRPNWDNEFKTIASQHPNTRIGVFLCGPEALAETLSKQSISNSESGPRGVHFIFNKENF

As for `COc1ccc([Si](C)(C)[C@@H]2[C@@H](CCO)O[C@]3(C(=O)N(Cc4cccc(N5C(=O)c6cccc7cccc5c67)c4)c4ccccc43)[C@H]2C)cc1`, the z-score was -0.21 (inactive) in [1]; 3.33 (inactive) in test [3]; 3.66 (inactive) in test [4]; -0.0486 (inactive) in test [5]; 2.34 (inactive) in test [6]; 0.0181 in test [7]. For the same compound, the z-score in test [8] is 0.498 (inactive); in [9], 0.86 (inactive); in test [10], 2.42; in [11] it was -1.03; in test [12], 0.421; in [13], -3.42. Further, the z-score in test [14] was -1.32; in test [15], -4.25; in test [16], -0.543; in test [17], 0.145 (inactive); in test [18], -1.05; in [19], -1.77. Further, the z-score in test [20] is -2.26 (inactive). Further, the composite z-score in [2] was found to be 0.0449.
On to `NCCCCCCNC(=O)[C@H]1C[C@H]2C(=O)N[C@@H](Cc3ccccc3)C(=O)N2[C@H]1c1ccc(O)cc1`, for which the z-score in test [1] was 1.42 (inactive); in test [3] it was 4.21 (inactive); in test [4], -0.243 (inactive); in test [5], 0.731 (inactive); in [6], -2.2 (inactive); in test [7] it was 0.316. The z-score in [8] is 1.81 (inactive); in test [9], 1.38 (inactive); in test [10], 2.31; in test [11], 0.0513; in test [12] it was 0.565; in test [13], -0.623. Further, the z-score in [14] was 0.675; in test [15], 0.337; in test [16], -0.424; in [17], 0.0433 (inactive); in [18], -1; in [19], -0.119. For the same compound, the z-score in [20] was 1.18 (inactive). For the same compound, in [2], the composite z-score is -0.0094.
Turning to `C[C@H]1C2=C3C(CC[C@H]4C(OCc5ccc(F)cc5C(F)(F)F)OC[C@](C)([C@@H]34)N(C(=O)OC(C)(C)C)C2)C(CO)C1CO` (stereo not given in full), the z-score in test [1] was -2.8 (inactive); in test [3], 1.94 (inactive); in test [4], 0.368 (inactive); in test [5], 2.1 (inactive); in test [6], 0.864 (inactive); in test [7], 0.118. Besides, the z-score in test [8] is -0.678 (inactive); in test [9], -2.59 (inactive); in test [10], -1.97; in [11], -1.49; in test [12], -0.723; in test [13] it was -0.907. The z-score in test [14] is -3.22; in [15] it was -4.68; in test [16] it was -0.987; in test [17], -1.13 (inactive); in test [18], -0.522; in test [19] it was 0.0495. In addition, in test [20], the z-score was -0.629 (inactive). Besides, in test [2], the composite z-score was 0.687.
As for `COC(=O)[C@]1(CCS(=O)(=O)c2ccccc2)N=C(c2ccc(OCCCO)cc2)O[C@@H]1c1ccccc1CN=[N+]=[N-]`, the z-score in test [1] is -2.11 (inactive); in [3] it was 30.4 (active); in [4] it was 28 (active); in [5], 1.82 (inactive); in [6], 5.19 (inactive); in test [7], -0.505. Also, the z-score in [8] is -5.83 (inactive); in [9], -1.31 (inactive); in test [10], -3.08; in test [11], -2.82; in test [12], 0.65; in test [13], -2.94. In addition, the z-score in [14] is -3.4; in test [15], -3.15; in test [16], -1.05; in test [17], -1.02 (inactive); in [18] it was -1.08; in test [19] it was -1.88. For the same compound, the z-score in [20] is -4.11 (inactive). The compound further showed a composite z-score in [2] of 0.15.
Consider `COC(=O)[C@@]1(Cc2ccc(OC)cc2)[C@H]2c3cc(C(=O)N(C)C)n(CCc4c[nH]c5ccc(O)cc45)c3C[C@H]2CN1C(=O)c1ccccc1`, for which the z-score in test [1] is -1.58 (inactive); in [3], 4.25 (inactive); in test [4], 1.25 (inactive); in test [5], 0.396 (inactive); in test [6] it was 1.23 (inactive); in test [7] it was 0.092. The z-score is 0.689 (inactive) in test [8]; 0.0624 (inactive) in [9]; 1.14 in test [10]; -1.66 in [11]; -0.737 in test [12]; 0.197 in test [13]. Further, the z-score in test [14] was -1.98; in [15], -1.32; in test [16] it was 0.941; in [17], -0.966 (inactive); in test [18], -0.564; in test [19] it was -1.37. Also, the z-score in test [20] was -1.33 (inactive). Besides, the composite z-score in test [2] stood at 0.825.
For the compound `NC(N)=NCc1cn(CCc2c[nH]c3ccccc23)nn1`, the z-score in test [1] was -0.75 (inactive); in test [3], 0.488 (inactive); in test [4] it was 0.078 (inactive); in test [5], 0.0119 (inactive); in [6], 0.114 (inactive); in test [7] it was -0.583. Moreover, the z-score in test [8] is -0.00385 (inactive); in test [9] it was 0.0455 (inactive); in test [10], -3.95; in [11], -0.609; in [12], -0.596; in test [13], -0.173. Besides, the z-score is -0.613 in test [14]; -0.286 in [15]; -1.09 in test [16]; -1.04 (inactive) in test [17]; -0.588 in test [18]; -0.77 in test [19]. The z-score in test [20] is -0.975 (inactive). Besides, the composite z-score in test [2] is -0.151.
For `COc1ccc([Si](C)(C)[C@H]2[C@H](CCn3cc(CCO)nn3)O[C@@]3(C(=O)N(Cc4ccc(N5C(=O)c6cccc7cccc5c67)cc4)c4ccccc43)[C@@H]2C)cc1`, the z-score in [1] was 1.91 (inactive); in test [3], 4.64 (inactive); in test [4] it was 0.882 (inactive); in [5], 0.134 (inactive); in [6] it was -0.627 (inactive); in test [7], 1.64. Besides, the z-score is -0.985 (inactive) in test [8]; 1.82 (inactive) in test [9]; 1.44 in test [10]; -1.61 in test [11]; 1.36 in test [12]; -4.11 in test [13]. Besides, the z-score was -2.56 in test [14]; -4.29 in test [15]; -0.0483 in test [16]; -0.712 (inactive) in test [17]; -1.09 in test [18]; -2.18 in [19]. Further, the z-score in test [20] is -2.57 (inactive). The compound also came in with a composite z-score in test [2] of 0.108.
